Pf growth 48h = Primary qHTS for delayed death inhibitors of the malarial parasite plastid, 48 hour incubation | P. falciparum luciferase growth in erythrocytes, 48 h | Potency, µM (top dose mostly 28.7 µM), for the others: at the highest dose activity change, negative = inhibition, actives largely listed as inhibitors | 310,000 compounds, 5.9% hits | AID 504832, 2011; also: potency is read from the fitted curve at half-maximal effect
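First compound was added to culture medium, then infected red cells at 0.1% parasitemia and 2% hematocrit (final). After incubation at 37 C under 5% CO2, luciferase detection reagent was dispensed and light output recorded.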
Pf growth 96h = Primary qHTS for delayed death inhibitors of the malarial parasite plastid, 96 hour incubation; P. falciparum luciferase reporter growth, 96 h; Potency, µM (titrated, usually from 28.7 µM), without a hit: at the top dose activity change, negative = inhibition, most hits filed as inhibitors; 320,000 compounds, 6.9% hits; AID 504834, 2011; also: potency is read from the fitted curve at half-maximal effect
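Erythrocytes infected with luciferase-expressing P. falciparum were dispensed at 2% hematocrit and 0.05% parasitemia (final), then incubated with compounds 96 hours at 37 C in 5% CO2. Luminescence after detection reagent addition reported growth.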
HCMV antiviral = qHTS Assay for inhibitors of the human cytomegalovirus (HCMV) | HFF cells, HCMV-luciferase reporter, 72 h; hits give low values | 410,000 compounds, 4.5% hits | AID 1259415, 2018 | activity change, negative = inhibition, % at 57.5 µM; in the data active = activity change below about -60%; inconclusive = no clear call, values can overlap the other calls; inactive = above about -39%
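Two-dose cell screen: HFF monolayers treated with compounds and infected with luciferase-expressing HCMV at 1 PFU/cell, 72 h at 37C, then lysed for luciferase measurement.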
FBPA Giardia inh = qHTS Assay for Inhibitors of Fructose-1,6-bisphosphate Aldolase from Giardia Lamblia; purified Giardia FBPA; Potency, µM (titrated, usually from 59.6 µM), for inactives: top-dose activity, negative = inhibition, actives largely listed as inhibitors; 290,000 compounds, 0.71% hits; AID 2451, 2010; A8B2U2; also: potency is read from the fitted curve at half-maximal effect; nearly all actives have a fitted effect of over 55% in size
Target sequence (A8B2U2 whole entry, looked up): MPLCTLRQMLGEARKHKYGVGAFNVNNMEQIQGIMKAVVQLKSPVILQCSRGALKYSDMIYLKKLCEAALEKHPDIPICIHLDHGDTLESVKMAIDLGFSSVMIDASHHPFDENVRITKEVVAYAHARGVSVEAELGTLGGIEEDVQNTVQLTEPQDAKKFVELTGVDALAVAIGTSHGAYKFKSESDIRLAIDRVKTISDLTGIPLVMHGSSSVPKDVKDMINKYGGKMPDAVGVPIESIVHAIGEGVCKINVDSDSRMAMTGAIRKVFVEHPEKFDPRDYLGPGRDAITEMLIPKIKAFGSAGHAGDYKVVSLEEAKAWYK
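Giardia FBPA (40 nM reagent) was preincubated 10 min at RT with compound (up to 57.5 uM final), then substrate plus GAPDH/TPI/NAD/arsenate coupling system with diaphorase/resazurin was added; resorufin fluorescence (525/598 nm) was read after 20 min.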
Sm TGR inh = qHTS Assay for the Inhibitors of Schistosoma Mansoni Peroxiredoxins; 360,000 compounds, 3% hits; purified TGR, DTNB reduction, TNB absorbance 405 nm; Potency, µM (top dose mostly 114 µM), inactives show at the top dose activity change, negative = inhibition, usual class: inhibitors; Schistosoma mansoni thioredoxin glutathione reductase (TGR), Q962Y6; also: potency is read from the fitted curve at half-maximal effect; nearly all actives have a fitted effect of over 60% in size
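Kinetic colorimetric format: TGR-catalysed, NADPH-driven DTNB reduction monitored via TNB absorbance. Enzyme dispensed at 20 nM; compound exposure 15 min at room temperature before reaction start.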
The depositor's hits bear a star; ? = inconclusive; / = no result given; ! = a repeat was not active; [ ] = dose if it differs, or a comment. Sampled rows, rich in hits. Any-hit rate of the full collection: about 14%. Unless noted, calls follow the shape of the dose curve; as a rule, active = well fitted curve in the direction sought with a large enough effect; inconclusive = small, poorly fitted or top-dose-only effect, or another doubt; inactive = no such curve, though single readings can be large; an effect the other way counts as inactive or inconclusive. % is scaled to controls: 0 for no effect and ±100 for the full control effect.

SMILES	Pf growth 48h	Pf growth 96h	HCMV antiviral	FBPA Giardia inh	Sm TGR inh
COc1ccc(N2CCN(CC(O)COC(c3ccccc3)c3ccccc3)CC2)cc1 (centres undefined)	?	-5%	0	-1%	-2%
O=C(CCCCC(=O)NN=Cc1ccc2c(c1)CCC2)NN=Cc1ccc2c(c1)CCC2	/	/	-25	/	/
COC(=O)C1=C(c2ccccc2OCc2ccccc2)C[C@@H]2CC[C@H]1N2C(=O)NCc1ccc(F)cc1	9.3µM*	?	-34	/	-2%
COC(=O)c1ccc(NC(=O)c2ccc3c(c2)NC(=O)C2CCCN32)cc1 (centres undefined)	8.3µM*	7.4µM*	/	/	-21%
O=C(/C=C/c1cccc(O)c1)c1ccc(N2CCOCC2)cc1	122%	?	29	-8%	?
CON(C)C(=O)CCN(C(=O)OC(C)(C)C)c1ccccc1	/	/	-37	/	/
CCOC(=O)c1cccn1C1C(=O)N(Cc2ccc(Cl)nc2)c2ccc(F)cc21 (centres undefined)	/	/	9	/	/
CC1=C(O)C(=O)C(C2=C(O)C(=O)C(C)=C(O)C2=O)=C(O)C1=O	/	/	-22	/	/
COc1ccc(/C=C(\C#N)C(=O)OCC(=O)Nc2c(C)cccc2C)cc1	-1%	2%	-61*	1%	0%
COc1cccc(-c2cc(CC3(O)CCN(CCCc4ccccc4)CC3)on2)c1	12µM*	?	/	-6%	0%
Cn1cc([C@@H]2C[C@H]3CN(Cc4cccc(Cl)c4)C(=O)[C@]34CCCN24)c(-c2ccccc2)n1	40%	2.9µM*	-13	7%	-1%
O=C(CCl)c1ccc2c(c1)CCN2C(=O)C1CCCCC1	?	?	33	-9%	1.3µM*
CN(C)c1ccc(CNc2nc(-c3ccco3)nn2S(C)(=O)=O)cc1	/	/	111	/	-5%
CCOC(=O)c1c(NC(=O)CC(C)C)sc(C(C)=O)c1C	?	?	-14	8%	-16%
CCN(CC)CCCNC(=O)c1ccc(S(=O)(=O)Nc2ccc(C)c(C)c2)cc1	?	?	-18	/	0%
CCn1cc(C(=O)NCCc2ccc(OC)c(OC)c2)c(=O)c2cc(S(=O)(=O)N(C)C3CCCCC3)ccc21	/	/	-72*	/	5%
CC(C)OC(=O)[C@H]1O[C@H](CCCCOCc2ccccc2)[C@@H](C)[C@H]2O[C@H]21	/	/	/	1%	/
Cc1cccc(C)c1OC(=O)Cc1ccccc1	41%	-15%	-39	-3%	0%
COc1ccc(-n2c(-c3ccccc3Br)nc3ccccc3c2=O)cc1	-4%[0.00184 µM]	-25%	-63*	2%	1%
CCN(CC(=O)Nc1ccccc1OC)C(=O)CSCC(=O)Nc1cccc(C)c1	/	/	-7	/	/
Nc1ccc(-c2ccccc2)cc1	/	/	14	/	/
CCOc1ccccc1C(=O)NC(C(=O)NCCc1ccccn1)C(C)C (centres undefined)	/	/	-21	/	/
CCN1C(=O)[C@H]2[C@@H](c3ccc(-c4ccc(OC)cc4)cc3)N3CCCC[C@@]3(C(=O)OC)[C@H]2C1=O	15µM*	?	?	/	-25%
COc1ccccc1CNC(=O)C(=O)NCC(c1ccco1)S(=O)(=O)c1cccs1 (centres undefined)	/	/	-3	/	8.9µM*
O=[N+]([O-])c1ccc(COc2ccc(-c3[nH]ncc3-c3ccccc3)c(O)c2)cc1	13µM*	6.6µM*	-38	8%	-14%
SMILES	Pf growth 48h	Pf growth 96h	HCMV antiviral	FBPA Giardia inh	Sm TGR inh
O=C(NCc1ccccc1F)C(=O)NCC(c1ccco1)S(=O)(=O)c1cccs1 (centres undefined)	/	/	7	/	13µM*
O=C(O)c1ccc(-[n+]2c(-c3ccccc3)cc(-c3ccccc3)cc2-c2ccccc2)cc1	?	?	6	/	0%
COc1ccc(-c2csc3nc(-c4ccccc4C)oc(=O)c23)cc1OC	/	/	-9	/	1%
COc1ccc(N2CCn3c2nc2c3c(=O)n(CCCc3ccccc3)c(=O)n2C)c(OC)c1	?	?	-90*	1%	-32%
CCN(CC)c1ccc(-c2sc(Nc3ccccc3)n[n+]2-c2ccc(F)cc2)cc1	-25%	9.3µM*	-4	2%	-2%
Cc1cc(C)c2[nH]c(=O)c(C(c3nnnn3Cc3ccc4c(c3)OCO4)N3CCCCC3)cc2c1 (centres undefined)	-15%	-3%	-18	-10%	?
Cc1cc(-c2ccccc2)c2c(=O)n(-c3ccccc3)[nH]c2n1	38%	0.0037µM*	-14	?	11%
CC[n+]1c(/C=C(\C)Nc2ccccc2)sc2ccccc21	5.2µM*	-18%	16	-9%	-12%
COc1cc(C2CC(=O)Nc3c2c(=O)n(C)c(=O)n3C)cc(OC)c1OC (centres undefined)	/	/	3	/	16%
COc1cc(C=O)cc(OC)c1OS(=O)(=O)c1ccc(NC(C)=O)cc1	28%	4.1µM*	6	0%	3%
Cc1ccccc1C1C(C#N)=C2N=C(N)c3ccccc3N2C2=C1C(=O)CCC2 (centres undefined)	?	?	-10	-5%	17%
Cc1ccc(-n2nc3c(c2NC(=O)c2ccco2)CS(=O)(=O)C3)cc1C	3%	-2%	12	/	-25%
Cc1cc(C(=O)CSc2n[nH]c(N)n2)c(C)n1-c1ccc2c(c1)OCO2	-25%	12µM*	21	5%	-1%
CCOC(=O)C(NS(=O)(=O)c1ccccc1)(C(F)(F)F)P(=O)(OCC(C)C)OCC(C)C (centres undefined)	/	-3%	4	-1%	18µM*
O=C(NCc1ccco1)c1cc(-c2ccncc2)nc2ccccc12	2.1µM*	?	-3	6%	-32%
CC(CCc1ccccc1)NCC(O)COc1ccccc1 (centres undefined)	5.2µM*	?	-26	1%	7%
COc1ccc(C(=O)Oc2ccc(N(C)S(=O)(=O)c3ccccc3)cc2)cc1[N+](=O)[O-]	8%	51%	-99*	-4%	-4%
OCCN1CCN(c2nc(NCc3ccco3)c3ccccc3n2)CC1	?	9.3µM*	-33	1%	-17%
CCn1cnc2cc(NC(=O)c3ccc(C)cc3)ccc21	229%	75%	-5	?	-1%
CCOC(=O)c1c(Nc2ccccc2OCCOC)n[nH]c1C	?	9.3µM*	-7	-4%	5%

Screening results deposited in PubChem by National Center for Advancing Translational Sciences (NCATS).
